# Screens (PubChem)
# 3T3 cytotox: cytotoxic compounds in NIH 3T3 cells. AID 1345082. actives 4.3% (n = 94,000). Potency, µM (titrated, usually from 96.7 µM), for inactives: top-dose activity change, negative = cytotoxicity, hits mostly inhibitors. NIH 3T3 viability, CellTiter-Glo ATP luminescence, 48-72 h; further: nearly all actives have a fitted effect of over 55% in size
#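 Cytotoxicity is measured as loss of cellular ATP: NIH 3T3 cells (400/well) are exposed to compound for 48 or 72 hr at 37 °C, then CellTiter-Glo luminescence is imaged after 10 min at room temperature.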
# HEK293 tox: kills HEK 293 cells; Potency, µM (series often up to 115 µM), inactives show at the highest dose activity change, negative = cytotoxicity, most hits filed as inhibitors; actives 6.6% (n = 94,000); HEK 293 viability, ATP luminescence (CellTiter-Glo), 48-72 h; AID 1345083; further: nearly all actives have a fitted effect of over 60% in size
#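 HEK 293 seeded at 250 cells/well receive compound via pintool. After 48 or 72 hr at 37 degree Celsius, 5% CO2 and 95% humidity, CellTiter-Glo is dispensed and luminescence read following 10 min at room temperature.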
# GPT2 inh: blocks human glutamate pyruvate transaminase 2; Recombinant GPT2, coupled pyruvate oxidase/HRP Amplex Red fluorescence; Q8TD30; actives 0.25% (n = 100,000); AID 1671188; Potency, µM (doses to about 57.7 µM), without a hit: top-dose activity change, negative = inhibition, most hits filed as inhibitors; further: nearly all actives have a fitted effect of over 60% in size
#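 Recombinant GPT2 (10ng/uL) with 250uM a-KG and 2mM L-alanine, 30 min at room temperature, in HEPES pH 7.5 buffer. Pyruvate detected by pyruvate oxidase/HRP/Amplex Red fluorescence after 30 min in the dark; AOA (50uM) as positive control.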
# FLuc inh: inhibitors of firefly (Photinus pyralis) luciferase; P08659; purified P. pyralis luciferase, luminescence, biochemical; Potency, µM (highest dose often 115 µM), usual class: inhibitors; actives 2.5% (n = 76,000); further: nearly all actives have a fitted effect of over 65% in size
# Target sequence (P08659 whole entry, looked up): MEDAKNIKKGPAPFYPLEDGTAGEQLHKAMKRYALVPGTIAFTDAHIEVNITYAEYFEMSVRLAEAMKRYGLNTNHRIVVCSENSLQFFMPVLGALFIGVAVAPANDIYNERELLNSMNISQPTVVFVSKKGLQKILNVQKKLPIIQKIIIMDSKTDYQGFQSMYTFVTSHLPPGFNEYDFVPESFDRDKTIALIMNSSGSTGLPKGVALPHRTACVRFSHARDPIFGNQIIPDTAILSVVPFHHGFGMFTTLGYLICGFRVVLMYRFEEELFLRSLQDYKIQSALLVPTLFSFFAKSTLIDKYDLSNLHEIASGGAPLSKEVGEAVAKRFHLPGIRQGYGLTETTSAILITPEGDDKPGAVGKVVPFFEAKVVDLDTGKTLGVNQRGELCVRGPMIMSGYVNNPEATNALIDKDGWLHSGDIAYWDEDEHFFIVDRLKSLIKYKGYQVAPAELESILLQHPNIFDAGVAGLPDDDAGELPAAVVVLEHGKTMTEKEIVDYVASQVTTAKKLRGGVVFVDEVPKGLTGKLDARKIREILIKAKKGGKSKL
#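 FLuc 10nM, D-luciferin 10uM, ATP 10uM, Mg acetate 10mM, Tris acetate pH 7.5, Tween/BSA; cpd qHTS; enzyme added last; CCD luminescence.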
# NPR1 antag: blocks ANP-stimulated signaling of human Npr1 receptor; Potency, µM (top dose mostly 46.3 µM), inactives show at the highest dose activity change, negative = inhibition, actives largely listed as inhibitors; AID 1347048; P16066; actives 1.6% (n = 76,000); HEK293 hNpr1 GloSensor cGMP, ANP-stimulated luminescence; calls by dose curve; further: nearly all actives have a fitted effect of over 60% in size
#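 Compound pre-incubated 30 min at room temperature on GloSensor-loaded HEK293 cells stably carrying hNpr1 and the pGS-40F cGMP biosensor. Stimulation uses hNppA at 0.1 nM final; luminescence is taken at baseline and 20 min post-agonist.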
# * hit, by the source's call; i = inactive; ? = inconclusive; . = not tested or not shown; ! = not active in a repeat; [ ] = dose if it differs, or a comment. Rows were chosen to be rich in hits. Some 10% of all compounds tested hit in one or more screens of this group. Unless noted, the call rests on the fitted dose curve; in most records, active means well fitted curve in the direction sought with a large enough effect; inconclusive means small, poorly fitted or top-dose-only effect, or another doubt; inactive means no such curve, though single readings can be large; an effect the other way counts as inactive or inconclusive. On the % scale 0 is the no-effect control and ±100 the full control effect; potency means the concentration at half of the fitted maximal effect.
SMILES,3T3 cytotox,HEK293 tox,GPT2 inh,FLuc inh,NPR1 antag
Cc1ccccc1-c1[nH]nc2ncc(-c3ccc(F)cc3)nc12,?,45µM*,i,22µM*,-15%[70.6 µM]
COc1ccc(-c2nc(C3CC3)nc3c2CCN(Cc2ccc(NC(C)=O)cc2)CC3)cc1,-26%,?,4%,.,.
C=C1CCC2C(C)(C(=O)O)CCCC2(C)C1CC/C(=C\CO)CO (stereo not drawn),.,.,i,.,.
CN(C)c1cc(=O)c2ccnc(-c3cccc(CO)c3)c2o1,?,i,i,i,-3%[70.6 µM]
O=C(NCc1cccc(-c2ccccc2)c1)C1CC(=O)N(C2CC2)C1 (stereo not drawn),-36%,-33%,i,i,0%
Cc1cc(N2CCN(Cc3ccccc3)CC(O)C2)nc(N)n1 (stereo not drawn),-17%,-20%,2%,i,1%
COc1cccc(-c2nccc3c(=O)cc(N4CCOCC4)oc23)c1,20µM*,?,-8%[88.5 µM],i,9%[70.6 µM]
COc1cccc(-c2ccc(CN3CCCC3C(=O)NCc3ccc4c(c3)OCO4)cc2)c1 (stereo not drawn),?,?,0%,.,.
CC(=O)N1C[C@@H](F)[C@@H](OCc2nc3ccc(C(F)(F)F)cc3[nH]2)C1,-11%[138 µM],-5%[172 µM],i,i,1%[70.6 µM]
O=C(c1nnc(CN2CCN(c3ccccn3)CC2)n1Cc1ccccc1)N1CCC[C@@H]1c1ccc(Br)cc1,?,45µM*,4%,i,-2%
COc1ccc(C(=O)N2CCN3C(=O)N(C4CCOCC4)C[C@H]3C2)cc1,-19%[138 µM],-16%[172 µM],i,i,3%[70.6 µM]
Cc1ccc(NC(=O)N2CCC(n3c(C)cnc3C3CCOCC3)CC2)cc1C,-1%,-4%,i,i,2%
COc1ccc(-c2nccc3c(=O)cc(N(C)C)oc23)cn1,50µM*,i,-8%[88.5 µM],i,2%[70.6 µM]
OCCC1CN(Cc2nc3ccccc3s2)CCN1Cc1ccc(F)c(F)c1 (stereo not drawn),-23%,79µM*,i,i,-30%
COCC1CN(C)CC12CCN(S(=O)(=O)c1ccc3c(c1)OCCO3)CC2 (stereo not drawn),?,?,i,i,-21%
O=C(c1ccccc1F)N1CCCC(C(=O)N2CCC(c3nc4ccncc4[nH]3)C2)C1 (stereo not drawn),3%,i,3%,.,.
O=[S+]([O-])(NC1CCN(Cc2cccc(-c3ccc(F)c(F)c3)c2)CC1)c1cccs1,?,35µM*,.,.,.
Fc1ccccc1CN1CCNc2cnc(Oc3ccccc3)cc2C1,?,79µM*,-15%[88.5 µM],i,-4%[70.6 µM]
Cc1ncc(CN2CCC(C(=O)Nc3cccc(-c4cc5ccccc5[nH]4)c3)CC2)cn1,?,20µM*,i,i,-1%
CCc1cccc(NC(=O)c2ccc3c(c2)N(CC)C2CCCCN2C3=O)c1 (stereo not drawn),?,?,i,i,0%
COc1ccc(CNC(=O)c2ccc3nnc(-c4ccc(Cl)cc4)n3c2)cc1,?,-24%,i,.,.
O=C(Cc1cccs1)Nc1ccc2c(N3CCCCC3)ncnc2c1,?,?,1%,i,?
COc1ccc(NC(=O)[C@@H]2C[C@@H](c3cccc(C(F)(F)F)c3)N(C)C2)c(C)c1,?,?,3%[88.5 µM],i,-1%[70.6 µM]
c1ccc(CCCN2CC[C@H](c3nc4ccccc4s3)C2)cc1,89µM*,100µM*,-17%[88.5 µM],?,-20%[70.6 µM]
CCc1ccc(NC(=O)c2cc3n(n2)CC(c2ccc4c(c2)OCO4)OC3)cc1 (stereo not drawn),?,32µM*,i,?,11µM*
SMILES,3T3 cytotox,HEK293 tox,GPT2 inh,FLuc inh,NPR1 antag
COC1CCN(c2cc(-c3ccccc3)nc3c(C)noc23)CC1,?,?,2%[88.5 µM],i,2%[70.6 µM]
COc1cc(F)ccc1-c1cc(-c2c(C)noc2C)c2cncn2c1,?,63µM*,-8%[88.5 µM],i,2%[70.6 µM]
COc1cccc(CN2CCC(Cc3ncc(C)n3Cc3ccccc3)C2)c1 (stereo not drawn),35µM*,45µM*,-1%,i,-19%
Nc1ncccc1CN1CCc2ncc(C(=O)NCc3ccccc3)n2CC1,?,?,i,i,?
Cc1cccc(NC(=O)C2c3ccccc3C(=O)N(CC(C)C)C23CCCC3)n1 (stereo not drawn),?,?,i,i,-10%
CNC(=O)[C@@H]1CCCN1c1nccc(Nc2ccccc2Cl)n1,-22%[138 µM],?,1%[88.5 µM],.,.
O=C(Cc1c[nH]c2ncc(-c3ccccc3)cc12)NCc1cnccn1,?,0%[172 µM],i,i,-3%[70.6 µM]
O=C(NC1CCCN(c2cc(-c3ccc(F)cc3)[nH]n2)C1)c1ccc2nc[nH]c2c1 (stereo not drawn),?,?,-26%,16µM*,-23%
O=C(N1CCC[C@H]1c1nc(-c2ccccc2Cl)no1)C1(c2ccccc2)CC1,?,?,1%,22µM*,-19%
Cc1noc(-c2ccc(OC3CN(C(=O)c4sccc4C)C3)cc2)n1,?,?,?,i,?
COc1cccc(-c2nc(-c3c(C)noc3C)cc3c2cc(C)n3C)c1OC,25µM*,?,-2%[88.5 µM],i,2%[70.6 µM]
C#CCNC(=O)c1cc(-c2cccc(C(F)(F)F)c2)c2cccn2n1,50µM*,?,i,.,.
COc1ccc(-c2[nH]nc3ncc(-c4ccc(CO)cc4)nc23)cc1F,28µM*,35µM*,3%[88.5 µM],i,0%[70.6 µM]
CSc1ccc2cc(CN(C)CCO)c(-c3ccc(Cl)cc3)nc2c1,?,?,i,i,3%
CN(Cc1ccccc1)C(=O)CC1CCN(C(=O)Nc2ccccc2)C1 (stereo not drawn),-26%,?,i,.,.
COc1cc(F)ccc1-c1cc(C(=O)NCc2c(C)cc(C)[nH]c2=O)c2c(c1)N(C(C)C)CCO2,40µM*,45µM*,?,i,0%
COc1ccc(-c2noc(-c3cccn3CC(=O)N3CCN(c4ccccc4OC)CC3)n2)cc1F,?,?,i,?,-15%
O=C(Nc1ccccc1)N1Cc2[nH]cnc2C[C@H]1c1nc(-c2ccccc2)no1,?,-10%[172 µM],-16%[88.5 µM],40µM*,-21%[70.6 µM]
Cc1nn(-c2ccccc2)c2c1C(C(C)C)N(C1CCN(C(=O)Cc3cccc(Cl)c3)C1)C2=O (stereo not drawn),35µM*,45µM*,.,.,.
COc1cc(C)c(CN2CCCn3nc(C(=O)N4CCCC4)cc3C2)cc1C,45µM*,45µM*,2%,i,-9%
O=C(NCc1ccccc1Cl)C1CCN(C(=O)c2ccc(-c3cccs3)cc2)CC1,40µM*,?,.,.,.
CC(C)CCN1CCOc2cc(C(=O)Nc3ccc4cn[nH]c4c3)ccc2C1,?,89µM*,2%[88.5 µM],?,-24%[70.6 µM]
